Data from PubChem BioAssay (NCI).
About 79,000 compounds went through this panel and 15% of them were active in at least one assay; those are over-represented in the sample as a whole. A number with no mark means an inactive call. Calls of active or inactive are those of the source. Rule as the data show it: active = growth inhibition above about 70%; inactive = the rest.

Key:
[1] = NCI Yeast Anticancer Drug Screen. Data for the rad50 strain (AID 155);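 also: 0% = growth of vehicle-only cultures of the same strain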; conditions: S. cerevisiae rad50 strain growth inhibition, active compounds read high
How it was run: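 Genetically altered yeast (DNA repair pathway); compound treatment; growth inhibition vs vehicle ctrl.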

[2] = NCI Yeast Anticancer Drug Screen. Data for the mec2-1 strain (AID 157); conditions: S. cerevisiae mec2-1 strain, active compounds read high
How it was run: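 Vehicle-treated cultures served as reference for growth inhibition of compound-exposed mec2-1 yeast.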

[3] = NCI Yeast Anticancer Drug Screen. Data for the sgs1 mgt1 strain (AID 161);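 also: 0% = growth of cultures given vehicle only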; conditions: S. cerevisiae sgs1 mgt1 strain, active compounds read high
How it was run: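 Mutant yeast exposed to compound; growth scored against vehicle-only wells.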

[4] = NCI Yeast Anticancer Drug Screen. Data for the bub3 strain (AID 167); conditions: S. cerevisiae bub3 mutant strain, active compounds read high
How it was run: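 Yeast carrying a defined mutation is treated with each compound, and growth is compared with that of vehicle-exposed cells to give inhibition.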

[5] = NCI Yeast Anticancer Drug Screen. Data for the mlh1 rad18 strain (AID 175); conditions: S. cerevisiae mlh1 rad18 strain growth inhibition, active compounds read high
How it was run: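 Vehicle-treated cultures served as the reference for growth inhibition in a yeast strain carrying DNA damage repair alterations exposed to each compound.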

[6] = NCI Yeast Anticancer Drug Screen. Data for the cln2 rad14 strain (AID 165);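 also: 0% = growth equal to vehicle treated cultures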; conditions: S. cerevisiae cln2 rad14 strain, active compounds read high
How it was run: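 Each compound was tested on cln2 rad14 yeast. Inhibition of growth was calculated against vehicle-exposed controls.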

[7] = at 5.0 µM (retest, dose inferred, filed as 0.5)
[8] = at 50.0 µM (retest, dose inferred, filed as 5.0)

SMILES	growth inhibition [1, 7] [%]	growth inhibition [1, 8]	growth inhibition ([1]; at 50.0 µM)	growth inhibition [2, 7] [%]	growth inhibition [2, 8]	growth inhibition ([2]; at 50.0 µM)	growth inhibition [3, 7] [%]	growth inhibition [3, 8]	growth inhibition ([3]; at 50.0 µM)	growth inhibition [4, 7] [%]	growth inhibition [4, 8]	growth inhibition ([4]; at 50.0 µM)	growth inhibition [5, 7] [%]	growth inhibition [5, 8]	growth inhibition ([5]; at 50.0 µM)	growth inhibition [6, 7] [%]	growth inhibition [6, 8]	growth inhibition ([6]; at 50.0 µM)
Cc1ccccc1N=Nc1c(C)nn(C(N)=S)c1-c1ccccc1	6	85% (active)	95.2% (active)	-15	96% (active)	57.1%	-5	96% (active)	94.8% (active)	-3	97% (active)	34.5%	12	97% (active)	96.3% (active)	–	–	–
CC(=O)[O-].O=C(N/N=C/c1ccccc1[O-])c1ccccc1.[Zn+2]	-3	61%	-2.05%	6	89% (active)	14.6%	1	86% (active)	55.8%	–	–	–	9	91% (active)	32%	-5	32%	-16.9%
CS(=O)(=O)OCC(COS(C)(=O)=O)C(c1ccccc1)c1ccccc1Br (stereo unspecified)	12	34%	28.4%	7	29%	36%	14	47%	37.1%	-1	16%	5.4%	7	51%	56.2%	–	–	–
O=c1[nH]c2ccc([N+](=O)[O-])cc2c2ccc(Cl)cc12	3	9%	77.2% (active)	-5	25%	51.8%	-11	16%	61.8%	0	2%	7.4%	11	40%	71.7% (active)	–	–	–
CC1=CC(C)(C)Nc2cc(N)ccc21	-166	-193%	50.5%	-49	-65%	20.6%	-64	-72%	43.8%	–	–	–	-148	-136%	54.5%	-54	-82%	-35.5%
CCc1c(C)[nH]c(-c2csc(N)n2)c1C	-1	93% (active)	-4.25%	1	95% (active)	83.9% (active)	–	–	–	4	92% (active)	67.8%	2	93% (active)	56.8%	1	93% (active)	31.7%
CCCCNCc1c(O)ccc2ccccc12	14	99% (active)	99.1% (active)	3	99% (active)	99.2% (active)	–	–	–	21	99% (active)	99% (active)	36	99% (active)	99.2% (active)	10	98% (active)	95.8% (active)
N#Cc1c(Cl)nnc(-c2ccccc2)c1-c1ccccc1	6	81% (active)	89.3% (active)	8	84% (active)	92.2% (active)	-8	83% (active)	92.8% (active)	–	–	–	4	91% (active)	93.6% (active)	-1	66%	93.8% (active)
Cc1c2cc[n+]([O-])cc2c(C)c2c1oc1ccccc12	65	99% (active)	50.5%	34	98% (active)	46.6%	13	98% (active)	42.4%	–	–	–	22	98% (active)	55.1%	23	99% (active)	50.8%
C/C=C(\C)CC/C=C/CO[Si](C)(C)C(C)(C)C	-19	-19%	-4.15%	-2	-19%	8.7%	-13	13%	5.25%	7	-11%	2.8%	-16	-8%	5.75%	–	–	–
Cc1ccc(Cc2n[nH]c(=O)[nH]2)cc1	32	35%	-28.9%	18	14%	-45.1%	30	33%	-35.7%	26	22%	-26.3%	45	52%	-31.6%	17	30%	-2.5%
Nc1c(Cl)[nH]c(C(F)(F)F)nc1=S	-2	-7%	5.2%	-7	-1%	-4.75%	-9	-7%	-2.45%	–	–	–	0	1%	23.3%	-7	4%	15.3%
CC12CC[C@@H](C(C)(C)O)C1[C@@H](O)CC1(C)C2CCC2[C@@]3(C)CC[C@H](O)C(C)(C)C3C(O)C[C@]21C (stereo partly specified)	17	98% (active)	90% (active)	19	99% (active)	92.5% (active)	9	98% (active)	92.3% (active)	–	–	–	41	98% (active)	91.8% (active)	17	98% (active)	91.4% (active)
O=C1OC(CC(=O)c2ccccc2Cl)C(Cl)=C1Cl (stereo unspecified)	6	33%	38.1%	7	35%	12.6%	39	52%	58.9%	1	37%	-0.55%	23	62%	65.7%	–	–	–
O=C1c2ccccc2-c2cc3ccccc3nc21	28	89% (active)	72.7% (active)	21	70% (active)	60.8%	–	–	–	15	73% (active)	61.3%	16	82% (active)	84.5% (active)	23	73% (active)	62.4%
O=[N+]([O-])c1cc2[nH]cnc2c([N+](=O)[O-])c1NCc1ccccc1	0	47%	68.5%	0	29%	34.3%	–	–	–	-4	25%	33.1%	-3	44%	72.5% (active)	-2	34%	24.2%
N#CC1(C#N)C2C=CC(C3CCC=C32)C1(C#N)C#N (stereo unspecified)	14	93% (active)	0.4%	17	97% (active)	45.3%	11	96% (active)	60.5%	25	97% (active)	95% (active)	25	97% (active)	68.8%	10	60%	-16.2%
CP(=O)(c1ccccc1)c1ccccc1	-20	-17%	12.3%	-1	5%	13.2%	-21	-14%	18.4%	-22	-20%	5.05%	-24	-25%	41.8%	–	–	–
O=C1OC2(CCCC2)OC1c1ccccc1 (stereo unspecified)	2	-7%	14.9%	-1	2%	-17.6%	–	–	–	-5	-4%	13.2%	-5	-9%	-6.4%	-4	0%	72.2% (active)
CCCCCCCSCC1C(=O)C23CC1CCC2C12COC(O)C1C(C)(C)C(O)CC2OC3=O (stereo unspecified)	-19	98% (active)	91.7% (active)	1	99% (active)	92.2% (active)	-11	98% (active)	92.2% (active)	-4	99% (active)	89% (active)	-29	98% (active)	63.4%	–	–	–
